PubChem BioAssay AID1159580 (chemical genetic matrix, 2015)
In all, about 5,500 compounds went through this assay and about 2,000 (36%) were called active. Another 18% or so got no clear call; they are omitted. Rule as the data show it: active = normalized growth mostly below about 0.91 (no sharp cut-off); inconclusive = no clear call, values can overlap the other calls; inactive = mostly above about 0.92. The list shows a part of the results.

Experiment: chemical genetic growth profiling, strain panel (AID 1159580);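 also: tested at 20 µM; growth read once vehicle control cultures reached saturation at 30 °C; 1 = growth at the plate median or of vehicle wells; lower values mean less growth of the strain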
Details: growth OD
[1] = S. cerevisiae deletion strains, locus YDR150W, strain NUM1, active compounds read low
[2] = S. cerevisiae deletion strains, locus YJR075W, strain HOC1, active compounds read low
[3] = S. cerevisiae deletion strains, locus YNL322C, strain KRE1, active compounds read low
[4] = S. cerevisiae deletion strains, locus YPL241C, strain CIN2, active compounds read low
[5] = S. cerevisiae deletion strains, locus YJL187C, strain SWE1, active compounds read low

Measured: normalized growth

NC(CCP(=O)(O)O)C(=O)O (configuration not stated)
inactive: S. cerevisiae deletion strains, locus YAL040C, strain CLN3, active compounds read low 1.01 | S. cerevisiae deletion strains, locus YCL061C, strain MRC1 (second series), active compounds read low 1 | [1] 1.01 | S. cerevisiae deletion strains, locus YDR363W, strain ESC2, active compounds read low 0.988 | S. cerevisiae deletion strains, locus YER002W, strain NOP16, active compounds read low 1.02 | [2] 0.992 | S. cerevisiae deletion strains, locus YNL175C, strain NOP13, active compounds read low 1 | S. cerevisiae deletion strains, locus YNL197C, strain WHI3, active compounds read low 0.983 | S. cerevisiae deletion strains, locus YNL224C, strain SQS1, active compounds read low 0.989 | [3] 0.986 | S. cerevisiae deletion strains, locus YOR083W, strain WHI5 (second series), active compounds read low 1.01 | [4] 1

CC(C)(C)S(=O)(=O)c1cnc(N)nc1N
inactive: S. cerevisiae deletion strains, locus YAL013W, strain DEP1, active compounds read low 1.03 | S. cerevisiae deletion strains, locus YBR229C, strain ROT2, active compounds read low 1.01 | S. cerevisiae deletion strains, locus YDL101C, strain DUN1, active compounds read low 1 | [1] 0.969 | S. cerevisiae deletion strains, locus YEL061C, strain CIN8, active compounds read low 0.993 | S. cerevisiae deletion strains, locus YGR078C, strain PAC10, active compounds read low 1.01 | S. cerevisiae deletion strains, locus YGR229C, strain SMI1, active compounds read low 1.01 | S. cerevisiae deletion strains, locus YHR030C, strain SLT2, active compounds read low 1.07 | S. cerevisiae deletion strains, locus YHR087W, strain rtc3, active compounds read low 1 | [5] 1.02 | S. cerevisiae deletion strains, locus YJR043C, strain POL32, active compounds read low 0.985 | [2] 1.01 | S. cerevisiae deletion strains, locus YKL190W, strain CNB1, active compounds read low 1 | S. cerevisiae deletion strains, locus YLR039C, strain RIC1, active compounds read low 1.05 | S. cerevisiae deletion strains, locus YLR058C, strain SHM2 (second series), active compounds read low 1.01 | S. cerevisiae deletion strains, locus YLR085C, strain ARP6, active compounds read low 1.05 | S. cerevisiae deletion strains, locus YLR262C, strain YPT6, active compounds read low 1.06 | S. cerevisiae deletion strains, locus YML094W, strain GIM5, active compounds read low 1.01 | S. cerevisiae deletion strains, locus YMR219W, strain ESC1, active compounds read low 1.01 | S. cerevisiae deletion strains, locus YMR263W, strain SAP30, active compounds read low 0.986 | S. cerevisiae deletion strains, locus YNL153C, strain GIM3, active compounds read low 1 | S. cerevisiae deletion strains, locus YNL298W, strain CLA4 (second series), active compounds read low 1.04 | [3] 1.02 | S. cerevisiae deletion strains, locus YNR030W, strain Alg12, active compounds read low 1.03 | S. cerevisiae deletion strains, locus YPL055C, strain LGE1, active compounds read low 0.972 | [4] 1.02 | S. cerevisiae deletion strains, locus YPR135W, strain CTF4, active compounds read low 1.03 | S. cerevisiae strains, strain wild type, active compounds read low 1.01

CC12CCC(O)CC1CCc1ccccc12 (configuration not stated)
inactive: S. cerevisiae deletion strains, locus YAL021C, strain ccr4, active compounds read low 0.993 | S. cerevisiae deletion strains, locus YAL026C, strain drs2, active compounds read low 0.972 | S. cerevisiae deletion strains, locus YAL030W, strain snc1, active compounds read low 0.982 | S. cerevisiae deletion strains, locus YBL061C, strain skt5, active compounds read low 0.967 | S. cerevisiae deletion strains, locus YBR009C, strain hhf1, active compounds read low 0.932 | S. cerevisiae deletion strains, locus YBR023C, strain chs3, active compounds read low 0.967 | S. cerevisiae deletion strains, locus YBR171W, strain sec66, active compounds read low 0.938 | S. cerevisiae deletion strains, locus YBR231C, strain swc5, active compounds read low 0.998 | S. cerevisiae deletion strains, locus YBR279W, strain paf1, active compounds read low 0.981 | S. cerevisiae deletion strains, locus YCL011C, strain gbp2, active compounds read low 0.981 | S. cerevisiae deletion strains, locus YCL016C, strain dcc1, active compounds read low 0.977 | S. cerevisiae deletion strains, locus YCL061C, strain MRC1, active compounds read low 0.967 | S. cerevisiae deletion strains, locus YCL069W, strain vba3, active compounds read low 0.974 | S. cerevisiae deletion strains, locus YCR088W, strain abp1, active compounds read low 0.978 | S. cerevisiae deletion strains, locus YDL005C, strain med2, active compounds read low 0.97 | S. cerevisiae deletion strains, locus YDL040C, strain nat1, active compounds read low 0.979 | S. cerevisiae deletion strains, locus YDR001C, strain nth1, active compounds read low 0.971 | S. cerevisiae deletion strains, locus YDR069C, strain doa4, active compounds read low 0.984 | S. cerevisiae deletion strains, locus YDR137W, strain rgp1, active compounds read low 0.871 | S. cerevisiae deletion strains, locus YDR159W, strain sac3, active compounds read low 0.936 | S. cerevisiae deletion strains, locus YDR195W, strain ref2 1 | S. cerevisiae deletion strains, locus YDR297W, strain sur2, active compounds read low 0.971 | S. cerevisiae deletion strains, locus YDR334W, strain swr1, active compounds read low 0.989 | S. cerevisiae deletion strains, locus YDR335W, strain msn5, active compounds read low 0.972 | S. cerevisiae deletion strains, locus YEL003W, strain gim4, active compounds read low 0.96 | S. cerevisiae deletion strains, locus YEL037C, strain rad23, active compounds read low 0.98 | S. cerevisiae deletion strains, locus YEL061C, strain CIN8 (second series), active compounds read low 0.964 | S. cerevisiae deletion strains, locus YER015W, strain faa2, active compounds read low 0.983 | S. cerevisiae deletion strains, locus YER016W, strain bim1, active compounds read low 0.969 | S. cerevisiae deletion strains, locus YER111C, strain swi4, active compounds read low 0.96 | S. cerevisiae deletion strains, locus YER155C, strain BEM2 (second series), active compounds read low 0.944 | S. cerevisiae deletion strains, locus YFR010W, strain ubp6, active compounds read low 0.979 | S. cerevisiae deletion strains, locus YGL167C, strain pmr1, active compounds read low 0.962 | S. cerevisiae deletion strains, locus YGL173C, strain kem1, active compounds read low 0.957 | S. cerevisiae deletion strains, locus YGL227W, strain vid30, active compounds read low 0.961 | S. cerevisiae deletion strains, locus YGL240W, strain doc1, active compounds read low 0.901 | S. cerevisiae deletion strains, locus YGL253W, strain hxk2, active compounds read low 0.969 | S. cerevisiae deletion strains, locus YHR013C, strain ard1, active compounds read low 0.974 | S. cerevisiae deletion strains, locus YHR027C, strain rpn1, active compounds read low 0.991 | S. cerevisiae deletion strains, locus YHR142W, strain chs7, active compounds read low 0.973 | S. cerevisiae deletion strains, locus YJL092W, strain hpr5, active compounds read low 0.983 | S. cerevisiae deletion strains, locus YJL095W, strain BCK1 (second series), active compounds read low 0.99 | S. cerevisiae deletion strains, locus YJL115W, strain asf1, active compounds read low 0.977 | S. cerevisiae deletion strains, locus YJL129C, strain trk1, active compounds read low 0.92 | S. cerevisiae deletion strains, locus YJL154C, strain vps35, active compounds read low 0.99 | S. cerevisiae deletion strains, locus YJL164C, strain tpk1, active compounds read low 0.968 | S. cerevisiae deletion strains, locus YJL166W, strain qcr8, active compounds read low 0.946 | [5] 0.971 | S. cerevisiae deletion strains, locus YKL160W, strain elf1, active compounds read low 0.993 | S. cerevisiae deletion strains, locus YKR026C, strain gcn3, active compounds read low 0.954 | S. cerevisiae deletion strains, locus YKR091W, strain srl3, active compounds read low 0.969 | S. cerevisiae deletion strains, locus YLL001W, strain dnm1, active compounds read low 0.991 | S. cerevisiae deletion strains, locus YLL026W, active compounds read low 0.982 | S. cerevisiae deletion strains, locus YLL041C, strain sdh2, active compounds read low 0.974 | S. cerevisiae deletion strains, locus YLR027C, strain aat2, active compounds read low 0.984 | S. cerevisiae deletion strains, locus YLR221C, strain rsa3, active compounds read low 0.98 | S. cerevisiae deletion strains, locus YLR258W, strain gsy2, active compounds read low 0.968 | S. cerevisiae deletion strains, locus YLR320W, strain mms22, active compounds read low 0.906 | S. cerevisiae deletion strains, locus YLR342W, strain FKS1, active compounds read low 0.965 | S. cerevisiae deletion strains, locus YLR357W, strain rsc2, active compounds read low 0.935 | S. cerevisiae deletion strains, locus YLR370C, strain arc18, active compounds read low 0.969 | S. cerevisiae deletion strains, locus YLR384C, strain iki3, active compounds read low 0.993 | S. cerevisiae deletion strains, locus YML120C, strain ndi1, active compounds read low 0.955 | S. cerevisiae deletion strains, locus YMR058W, strain fet3, active compounds read low 0.97 | S. cerevisiae deletion strains, locus YMR125W, strain sto1, active compounds read low 1 | S. cerevisiae deletion strains, locus YMR129W, active compounds read low 0.961 | S. cerevisiae deletion strains, locus YMR205C, strain PFK2, active compounds read low 0.902 | S. cerevisiae deletion strains, locus YMR231W, strain pep5, active compounds read low 0.988 | S. cerevisiae deletion strains, locus YNL071W, strain lat1, active compounds read low 0.959 | S. cerevisiae deletion strains, locus YNL209W, strain ssb2, active compounds read low 0.988 | S. cerevisiae deletion strains, locus YNL248C, strain rpa49, active compounds read low 0.985 | S. cerevisiae deletion strains, locus YNL322C, strain KRE1 (second series), active compounds read low 0.959 | S. cerevisiae deletion strains, locus YNR049C, strain mso1, active compounds read low 0.971 | S. cerevisiae deletion strains, locus YOR001W, strain rrp6, active compounds read low 0.967 | S. cerevisiae deletion strains, locus YOR070C, strain gyp1, active compounds read low 0.973 | S. cerevisiae deletion strains, locus YOR080W, strain dia2, active compounds read low 0.968 | S. cerevisiae deletion strains, locus YOR083W, strain WHI5, active compounds read low 0.99 | S. cerevisiae deletion strains, locus YOR106W, strain vam3, active compounds read low 0.966 | S. cerevisiae deletion strains, locus YOR265W, strain rbl2, active compounds read low 0.992 | S. cerevisiae deletion strains, locus YOR270C, strain vph1, active compounds read low 0.94 | S. cerevisiae deletion strains, locus YOR290C, strain snf2, active compounds read low 0.898 | S. cerevisiae deletion strains, locus YPL051W, strain arl3, active compounds read low 0.986 | S. cerevisiae deletion strains, locus YPL078C, strain atp4, active compounds read low 0.973 | S. cerevisiae deletion strains, locus YPL106C, strain sse1, active compounds read low 1.01 | S. cerevisiae deletion strains, locus YPL240C, strain hsp82, active compounds read low 0.991
active: S. cerevisiae deletion strains, locus YDR392W, strain spt3, active compounds read low 0.634 | S. cerevisiae deletion strains, locus YLR262C, strain YPT6 (second series), active compounds read low 0.826
